Data: ChEMBL document CHEMBL3433997, “St. Jude Leishmania screening dataset” (2016)

Experiments:
Format in all cases: functional
[1] = molecular target: Solute carrier family 2, facilitated glucose transporter member 1 (Homo sapiens) (UniProt P11166); test: ST_JUDE_LEISH: Cytotoxicity at 2uM final concentration against transgenic Leishmania Mexicana promastigotes LmGLUT1 that are glucose transport deficient and complemented with the human glucose transporter GLUT1. Activity is measured by DNA content using SYBR green in vitro
Solute carrier family 2, facilitated glucose transporter member 1 (Homo sapiens), sequence (P11166 whole entry): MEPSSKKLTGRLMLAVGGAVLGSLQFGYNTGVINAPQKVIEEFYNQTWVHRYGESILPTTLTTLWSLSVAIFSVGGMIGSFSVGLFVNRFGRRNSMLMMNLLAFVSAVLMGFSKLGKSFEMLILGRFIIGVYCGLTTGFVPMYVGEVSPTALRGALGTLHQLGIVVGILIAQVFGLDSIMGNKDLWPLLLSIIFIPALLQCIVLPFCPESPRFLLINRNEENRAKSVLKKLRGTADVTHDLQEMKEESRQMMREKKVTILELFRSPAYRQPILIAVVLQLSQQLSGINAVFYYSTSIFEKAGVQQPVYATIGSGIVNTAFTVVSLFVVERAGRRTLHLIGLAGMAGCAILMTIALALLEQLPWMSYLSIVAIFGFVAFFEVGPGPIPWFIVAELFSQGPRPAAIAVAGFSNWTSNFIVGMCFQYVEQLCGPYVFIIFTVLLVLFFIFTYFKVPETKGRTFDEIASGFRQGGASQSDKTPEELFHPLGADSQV

[2] = molecular target: Hexose transporter 1 (Plasmodium falciparum) (UniProt O97467); test: ST_JUDE_LEISH: Cytotoxicity at 2uM final concentration against transgenic Leishmania Mexicana promastigotes LmPfHT that are glucose transport deficient and complemented with the Plasmodium falciparum hexose transporter. Activity is measured by DNA content using SYBR green in vitro
[3] = molecular target: Glucose transporter (Leishmania mexicana) (UniProt O61059); test: ST_JUDE_LEISH: Cytotoxicity at 2uM final concentration against transgenic Leishmania Mexicana promastigotes LmGT2 that are glucose transport deficient and complemented with the L. Mexicana glucose transporter 2. Activity is measured by DNA content using SYBR green in vitro

Row | Compound | inhibition [1] | inhibition [2] | inhibition [3]
1 | Cc1cc(C(=O)CN2C(=O)NC3(CCOc4ccccc43)C2=O)c(C)n1Cc1ccc(F)cc1 (centres undefined) | 3.91% | 2.31% | 1.1%
2 | C[C@H](Cc1ccc(OCCCCCOc2ccc(C[C@@H](C)NC[C@H](O)c3cccc(Cl)c3)cc2)cc1)NC[C@H](O)c1cccc(Cl)c1 | 106% | 104% | 107%
3 | CCn1ncc(Cl)c1CN(C)S(=O)(=O)c1ccc(Br)cc1 | -0.68% | -0.62% | -2.26%
4 | CC(C)c1ccc(NC(=O)NC2CCN(CCCCCNC(=O)/C=C/c3ccc(Cl)c(Cl)c3)CC2)cc1 | -0.71% | -0.91% | -0.17%
5 | COc1ccc(CNC2CCN(C)CC2)cc1-c1ccc(S(=O)(=O)NCCc2ccccn2)c(F)c1 | 3.16% | 2.16% | 4.77%
6 | COc1ccc2nccc(N3CCC(O)(CCNCc4ccc5c(n4)NC(=O)CO5)CC3)c2n1 | 2.27% | 3.33% | 2.81%
7 | CN1CC[C@@H](Oc2cc(Nc3nc(-c4ccc(C#N)cc4)cs3)ccc2Cl)C1 | 5.3% | 5.47% | 4.06%
8 | COc1ccc(-c2ccc3c(-c4cccc(S(C)(=O)=O)c4)cnc(N)c3c2)cc1 | 0.83% | 1% | 0.45%
9 | CCCN1CCN(CCCNc2c3ccccc3nc3ccccc23)CC1 | 73.1% | 78.2% | 65.1%
10 | CC1CN(CCCn2c3ccccc3c3ccc(C(=O)CCCN(C)C)cc32)CC(C)N1 (centres undefined) | 1.15% | 1.4% | 1.24%
11 | CC(=O)N(C)c1cccc(C(=O)Nc2cccc(-c3cccc(-c4nc5cccc(C)c5[nH]4)c3)c2)c1 | 13.3% | 3.96% | 11.4%
12 | COc1ccc(NC(=O)NC2CCN(c3ccnc4cc(Cl)ccc34)CC2)cc1 | 3.93% | 1.61% | 0.02%
13 | O=C(Nc1ccc(Cl)cc1)c1cc(Cl)ccc1NC(=O)C1CCc2ccccc2O1 (centres undefined) | 5.48% | 2.53% | 1.56%
14 | N=C(N)NN=CC(=O)Nc1cccc(C(F)(F)F)c1 | 0.23% | 0.15% | -1.62%
15 | Cc1cccc2nc(-c3ccc(-c4ccc(CNCc5cccc(N)c5)cc4)s3)[nH]c12 | 4.29% | 1.98% | 2.76%
16 | CC(C)(C)NCc1cc(Nc2ccnc3cc(Cl)ccc23)ccc1F | 7.77% | 8.36% | 9.71%
17 | CCc1c(C)c2ccc3c(c2oc1=O)CN(CCc1ccc(F)cc1)CO3 | 6.07% | 6.16% | 5.28%

Row | Compound | inhibition [1] | inhibition [2] | inhibition [3]
18 | COc1cccc2cc(C(=O)N[C@@H](CC(C)C)C(=O)N[C@H](/C=N/NC(=O)OC(C)(C)C)CC(=O)OC(C)(C)C)oc12 | 4.66% | 6.98% | 3.63%
19 | COc1ccccc1N1CCN(C(C(=O)NCc2ccc(C)cc2)c2ccc(C)cc2)CC1 (centres undefined) | -0.68% | -0.64% | -2.75%
20 | CC1(C)CN(CCC2CCC(NC(=O)/C=C/c3ccccc3F)CC2)Cc2ccc(C#N)cc21 (centres undefined) | 3.59% | 1% | 1.48%
21 | CC(=O)Nc1ccc(C(=O)Nc2ccc(-c3cccc(-c4nc5cc(C(F)(F)F)ccc5[nH]4)c3)cc2)cn1 | -0.12% | 0.25% | -0.11%
22 | Cc1nc(C)c(-c2ccc(Oc3cc(Cl)cc(Cl)c3)cc2)c(O)c1Cl | 2.68% | 3.03% | 0.49%
23 | O=C(O)c1ccc2nc(-c3ccccn3)c(-c3ccccn3)nc2c1 | -0.91% | -3.35% | -0.14%
24 | COc1cccc(CN2CCCN(Cc3cccc(NC(=O)c4ccc(Cl)c(Cl)c4)c3)CC2)c1 | 4.43% | -0.94% | 2.19%
25 | COc1ccc(/C=C/C(=O)Nc2ccc(-c3ccncc3)cc2)cc1CCCN(C)C | 6.87% | 5.55% | 6.94%
26 | O=C(Nc1ccc2c(c1)CCN2C1CCN(Cc2csc3ccccc23)C1)c1ccco1 (centres undefined) | 2.05% | 2.08% | 1.45%
27 | CC(C)COc1ccc(Cl)cc1Nc1nc(-c2nc3ccccc3[nH]2)cs1 | 2.76% | 1.35% | 1.01%
28 | CN1CCN(c2cc(-c3cccnc3)nc(-c3ccncc3)n2)CC1 | 5.56% | 5.65% | 3.57%
29 | CC1(C)N=C(N)N=C(N)N1OCc1ccc2c(c1)OCO2 | 9.15% | 6.63% | 13.4%
30 | Cc1cc2nc(-c3cc(-c4cccc(NS(C)(=O)=O)c4)cnc3N)[nH]c2cc1C | 1.13% | 0.27% | 0.05%
31 | O=C(c1ccc(Cl)c(Cl)c1)N1CCc2c([nH]c3ccccc23)C1CN1CCCC1 (centres undefined) | 4.26% | 5.06% | 3.77%
32 | CCOC(=O)c1ccc(NC(=O)Nc2ccc(Cn3ncc(N4CCCNCC4)c(Cl)c3=O)cc2)cc1 | 8.8% | 12.6% | 7.11%
33 | O=C(Nc1ccc(Cl)cc1)c1cccc(S(=O)(=O)NC2CCN(CC3CCCCC3)C2)c1 (centres undefined) | 9.12% | 8.41% | 4.13%
